Source: PubChem (several laboratories)
ERb SRC1 inh = inhibitors of ERβ-SRC1 coactivator interaction, primary screen, biochemical, TR-FRET, ERβ LBD, SRC-1 peptide; Estrogen receptor beta (Homo sapiens), Q92731; TR-FRET ER-beta LBD / SRC1-Cy5 peptide binding; receptor agonist-loaded with 1 µM estradiol; inhibition, % at 25.6 µM; 86,000 tested, 1.3% active; AID 633, 2007;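 active = compounds whose percent inhibition of the receptor-coactivator binding signal exceeds about 50% in the single-dose screen, limit read from the data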;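 also: 0% = receptor plus peptide wells without compound and 100% = peptide-only wells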
Target sequence (Q92731 whole entry, looked up, the tested form may be a part): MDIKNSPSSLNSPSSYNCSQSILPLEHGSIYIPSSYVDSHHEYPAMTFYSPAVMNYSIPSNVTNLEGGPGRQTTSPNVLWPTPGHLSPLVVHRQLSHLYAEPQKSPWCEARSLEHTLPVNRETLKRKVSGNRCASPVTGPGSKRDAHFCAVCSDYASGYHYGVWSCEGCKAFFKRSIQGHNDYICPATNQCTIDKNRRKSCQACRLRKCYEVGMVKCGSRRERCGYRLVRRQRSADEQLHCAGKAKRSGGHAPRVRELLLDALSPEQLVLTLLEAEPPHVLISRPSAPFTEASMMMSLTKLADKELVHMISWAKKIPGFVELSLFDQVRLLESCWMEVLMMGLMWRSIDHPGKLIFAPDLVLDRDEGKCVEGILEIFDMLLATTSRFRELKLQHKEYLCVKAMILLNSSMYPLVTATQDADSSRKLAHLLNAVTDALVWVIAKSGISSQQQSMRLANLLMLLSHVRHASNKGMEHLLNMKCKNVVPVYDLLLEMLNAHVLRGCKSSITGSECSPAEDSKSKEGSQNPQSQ
ERa coact pot = enhancers of ERα–SRC-1 coactivator binding, primary screen, biochemical, TR-FRET, ERα LBD, low estradiol; Estrogen receptor (Homo sapiens), P03372; TR-FRET ERalpha-LBD/SRC-Cy5 coactivator binding, 2 h; 100 = basal binding, no effect; coactivator binding (% of control), % at 25.6 µM; 86,000 tested, 1.3% active; AID 639, 2007; in the data active = activity above about 200%;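 also: binding measured in presence of low estradiol as agonist stimulus; 0% = peptide alone without receptor and 100% = receptor with peptide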
ERa coact inh = ERα–SRC-1 coactivator interaction inhibitors, primary screen, biochemical, TR-FRET, ERα LBD, estradiol-bound; Estrogen receptor (Homo sapiens), P03372; TR-FRET ER-alpha LBD / SRC-1 peptide; inhibition, % at 25.6 µM; 86,000 tested, 1.7% active; in the data active = inhibition above about 50%;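 also: 0% = receptor plus peptide control and 100% = peptide only without receptor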
Mac1 fbg enh = enhancers of CD11b/CD18 adhesion to fibrinogen, primary screen, K562 cells, luminescence; Integrin beta-2 (Homo sapiens) + Integrin alpha-M (Homo sapiens), P05107+P11215; ATPlite luminescence; activation, % at 10 µM; 93,000 tested, 0.07% active; AID 1499, 2009;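 active = 10 µM primary screen giving 50% or more activity, confirmed by 40% or more on retest at that dose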
FAK blocker = FAK kinase inhibitors, primary screen, biochemical; Focal adhesion kinase 1 (Homo sapiens), Q05397; biochemical FAK kinase activity assay; inhibition, %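 (tested at 7 µM)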; AID 727, 2007; 97,000 tested, 0.84% active; in the data active = inhibition above about 19%;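 also: 0% = DMSO and 100% = reference compound high control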
Mac1 fbg inh = inhibitors of CD11b/CD18 adhesion to fibrinogen, primary screen, K562 cells, luminescence. inhibition, % at 10 µM. ATPlite luminescence; Mn2+ added to activate the integrin. Integrin beta-2 (Homo sapiens) + Integrin alpha-M (Homo sapiens), P05107+P11215. 93,000 tested, 0.54% active;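 active = primary inhibition of 50% or more at 10 µM, then 40% or more on retest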
An asterisk follows results filed as active; . = no result given; [ ] = remark or other dose. Shown are actives, neighbours in structure and some others; about 3.5% of the full set was active somewhere.

SMILES	ERb SRC1 inh	ERa coact pot	ERa coact inh	Mac1 fbg enh	FAK blocker	Mac1 fbg inh
O=C(c1cccc(COc2cccc3ccccc23)c1)N1CCCC1	-11	91	-15	.	1	.
COc1cc(C(=S)N2CCCC2)cc(OC)c1O	-10	81	63*[fluorescence artefact?]	1	-2	-35
N#Cc1c(-c2ccc(Br)cc2)nc2n(c1=O)CCCS2	17	239*	10	16	-2	-11
O=S(=O)(Nc1cccc2cccnc12)c1ccc(S(=O)(=O)N2CCCC2)cc1	-2	91	-4	-3	-7	12
N#C/C(=N\Nc1ccccc1Cl)C(=O)c1ccccc1	.	.	.	-11	-2	104*
CCC(CC)C(=O)NCCc1cc2c(C)ccc(C)c2[nH]c1=O	2	105	54*[fluorescence artefact?]	.	.	.
COC(=O)c1[nH]c2cc(C)ccc2c1NC(=O)CN1CCN(c2ccccc2OC)CC1	.	.	.	2	-2	-19
Cc1c(N/N=C(\C#N)C(=O)c2ccccc2)c(=O)n(-c2ccccc2)n1C	.	.	.	1	.	14
CCN(CC(=O)NCc1cccs1)S(=O)(=O)c1cccc(C(C)=O)c1	-3	87	-2	-3	7	-2
CC1CCC(C(C)C)C(OC(=O)Cn2c(-c3ccc(F)cc3)[n+](C)c3ccccc32)C1 (stereo not given)	.	.	.	-4	.	64*
COc1ccc(OC)c(-c2c[n+](=O)c3c(n2[O-])CCCC3)c1	17	75	5	2	-1	-7
CN1CCN(C(c2cccnc2)c2ccc3cccnc3c2O)CC1 (stereo not given)	60*[fluorescence artefact?]	83	78*[fluorescence artefact?]	0	4	-9
O=[N+]([O-])c1cc(S(=O)(=O)Nc2cccc(C(F)(F)F)c2)ccc1-n1nnc2ccccc21	.	.	.	-7	-1	95*
CCOC(=O)C1=C(C)NC2=C(C(=O)CC(c3cccs3)C2)C1c1cccs1 (stereo not given)	2	142	-7	.	21*	.
CCOc1ccccc1Nc1nc2ccccc2n2cnnc12	43	368*[fluorescence artefact?]	25	.	.	.
COc1ccc2nc(SCc3cccnc3)c(C#N)cc2c1	1	202*[fluorescence artefact?]	2	23	-5	2
CCOC(=O)c1ccc(CNC(=O)CSc2nc(NC(=O)c3ccccc3)c3c(C)c(C)oc3n2)cc1	6	135	7	-2	0	-22
CN1C(=O)C2(OCC(COc3ccc(Cl)cc3)O2)c2ccccc21 (stereo not given)	-30	105	-20	-3	2	16
O=C(Cn1nc(-c2ccccc2)c2ccccc2c1=O)Nc1ccc2c(c1)nc1n2CCOC1	47	209*[fluorescence artefact?]	22	2	-1	-2
O=C(Oc1cccc(-c2cnc3ccccc3n2)c1)c1ccco1	-16	311*	-1	.	4	.
NC(=O)c1ccccc1NS(=O)(=O)Cc1ccccc1	-1	104	0	-1	-4	4
CCC(C(=O)NCc1ccco1)n1nc(-c2ccc(OC)cc2)ccc1=O (stereo not given)	37	227*[fluorescence artefact?]	42	-1	4	-7
COc1ccc(NC(=O)c2cccnc2N2CCCC2)cc1	-1	110	-2	-5	-3	-7
Cc1ccnc(Nc2nc(-c3c(C)nc4sccn34)cs2)c1	-3	90	41	-5	1	66
COc1cccc2[nH]c3c(N4CCC(C)CC4)ncnc3c12	50*[fluorescence artefact?]	61	37	0	2	3
SMILES	ERb SRC1 inh	ERa coact pot	ERa coact inh	Mac1 fbg enh	FAK blocker	Mac1 fbg inh
Cc1ccccc1-c1nc(CN2CCC(C(=O)NCC3CCCO3)CC2)c(C)o1 (stereo not given)	3	135	1	3	-3	1
CCC(C)(C)n1nnnc1C(c1cc2cc(C)cc(C)c2[nH]c1=O)N1CCN(Cc2ccc3c(c2)OCO3)CC1 (stereo not given)	36	227*[fluorescence artefact?]	30	-4	0	22
COc1cc(CNc2ccc(O)cc2)cc(Br)c1OCc1ccccc1F	.	.	.	-8	.	72
CN1CCN(C(=O)c2ccc(CSc3ccc(Cl)cc3)cc2)CC1	.	.	.	-2	.	76*
CS(=O)(=O)N1CCN(c2ccccc2NC(=O)Cc2ccccc2)CC1	-4	111	-5	4	1	8
O=C(c1ccco1)N1CCN(C(=O)c2oc(=O)c3ccccc3c2-c2ccccc2)CC1	-9	94	-3	-4	-1	-15
CCc1ccccc1NS(=O)(=O)c1ccc2[nH]cc(C(=O)NCc3ccco3)c(=O)c2c1	39	277*[fluorescence artefact?]	38	.	-3	.
Clc1ccc(-c2cc3ccccc3[nH]2)cc1	.	.	.	.	0	.
COc1cccc2c1C(=O)O/C2=C/c1ccc2c(c1)OCO2	.	.	.	0	8	52*
Cc1nn(-c2ccc(F)cc2)c(Cl)c1/C=C/C(=O)OCC(=O)Nc1ccc(F)cc1F	.	.	.	47	.	-27
COc1ccccc1NC(=O)CSC1CC(=O)N(c2ccc3c(c2)OCO3)C1=O (stereo not given)	16	84	14	-4	3	18
O=C(Nc1ccc2c(c1)OCCO2)c1coc2ccccc2c1=O	.	.	.	-6	.	52*
COCC(=O)N(C)C1(c2nnnn2CCOC(=O)Nc2cccc3ccccc23)CCCC1	61*[fluorescence artefact?]	77	19	0	0	-4
COc1cc2[nH]c(=S)n(N(C(C)=O)C(C)=O)c(=O)c2cc1OC	-78	201*[fluorescence artefact?]	-67	-3	1	-9
CC(C)c1ccc(-c2c(C#N)c(N)nc(SCC(=O)N3CCCCC3)c2C#N)cc1	43	186	50*[fluorescence artefact?]	20	-11	-17
C=C(C(=O)c1ccccc1)C(CC(=O)c1ccccc1)c1ccccc1 (stereo not given)	.	.	.	8	.	11
CCOc1ccc(-c2nnn(CC(=O)NCc3ccc(F)cc3)n2)cc1OCC	4	115	1	-2	6	7
CC(NC(=O)OC(C)(C)C)C(=O)N1CCCC1C(=O)NC(Cc1ccccc1)C(N)=O (stereo not given)	34	98	-5	1	5	-22
Nc1ccc(-n2c(N)c(C(=O)NCc3ccc4c(c3)OCO4)c3nc4ccccc4nc32)cc1	33	15	79*[fluorescence artefact?]	.	1	.
Cc1sc2ncnc(SCC#N)c2c1C	48	97	76*[fluorescence artefact?]	6	.	5
O=c1/c(=C/c2ccco2)sc2nc(-c3ccccc3Br)nn12	62*[fluorescence artefact?]	74	59*[fluorescence artefact?]	8	.	18
